Data as given in PubChem BioAssay AID1117353 (Cheminformatics & Chemogenomics Research Group (CCRG), …, 2015).
Unmarked numbers belong to inactive results. Activity calls are given as the source filed them. No stated cut-off is given here; in the data, active means inhibition above about 50%; inactive means the rest.

Molecular target: Vascular endothelial growth factor receptor 2 (Homo sapiens) (UniProt P35968)
Experiment: Biochemical primary assay, inhibitors of H. sapiens VEGFR2, LANCE Ultra time-resolved FRET readout, NPC library (AID 1117353)
Conditions: LANCE Ultra TR-FRET kinase assay; at 20 µM (top of the series)

Chain of Vascular endothelial growth factor receptor 2 (Homo sapiens) (P35968 whole entry, looked up): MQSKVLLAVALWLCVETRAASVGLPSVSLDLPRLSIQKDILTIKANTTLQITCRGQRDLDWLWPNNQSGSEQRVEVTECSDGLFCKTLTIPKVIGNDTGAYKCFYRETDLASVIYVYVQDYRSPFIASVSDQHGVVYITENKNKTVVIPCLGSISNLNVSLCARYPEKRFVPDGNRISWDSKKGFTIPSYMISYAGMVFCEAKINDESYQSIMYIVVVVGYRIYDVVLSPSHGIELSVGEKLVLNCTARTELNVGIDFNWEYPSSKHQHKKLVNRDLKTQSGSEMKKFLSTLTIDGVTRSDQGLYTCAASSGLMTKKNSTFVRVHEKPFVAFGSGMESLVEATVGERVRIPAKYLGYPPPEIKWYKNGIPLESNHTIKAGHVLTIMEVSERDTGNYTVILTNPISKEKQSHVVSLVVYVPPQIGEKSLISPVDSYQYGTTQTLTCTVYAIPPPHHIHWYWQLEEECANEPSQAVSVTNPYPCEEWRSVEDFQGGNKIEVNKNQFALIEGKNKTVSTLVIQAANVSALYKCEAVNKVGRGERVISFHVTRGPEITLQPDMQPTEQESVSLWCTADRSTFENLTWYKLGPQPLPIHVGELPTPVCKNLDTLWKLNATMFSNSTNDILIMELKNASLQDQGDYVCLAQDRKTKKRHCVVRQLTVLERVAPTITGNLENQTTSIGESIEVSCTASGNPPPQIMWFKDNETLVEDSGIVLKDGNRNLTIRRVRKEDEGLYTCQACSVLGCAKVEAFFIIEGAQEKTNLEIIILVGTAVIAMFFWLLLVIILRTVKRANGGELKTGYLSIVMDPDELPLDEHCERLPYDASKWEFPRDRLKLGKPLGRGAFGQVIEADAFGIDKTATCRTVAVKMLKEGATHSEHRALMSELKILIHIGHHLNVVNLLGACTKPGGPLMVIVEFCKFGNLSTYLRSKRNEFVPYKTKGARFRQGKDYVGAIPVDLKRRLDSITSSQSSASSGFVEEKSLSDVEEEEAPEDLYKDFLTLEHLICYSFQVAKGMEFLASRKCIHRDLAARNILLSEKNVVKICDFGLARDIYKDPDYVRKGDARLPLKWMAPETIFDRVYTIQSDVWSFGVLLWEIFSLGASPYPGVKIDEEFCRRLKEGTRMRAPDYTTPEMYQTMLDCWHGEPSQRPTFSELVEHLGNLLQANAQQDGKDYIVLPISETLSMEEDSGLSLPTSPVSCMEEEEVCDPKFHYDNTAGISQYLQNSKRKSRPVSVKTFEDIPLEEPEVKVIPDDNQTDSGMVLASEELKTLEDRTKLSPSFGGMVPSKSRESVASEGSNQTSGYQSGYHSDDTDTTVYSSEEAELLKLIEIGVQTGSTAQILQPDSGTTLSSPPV

Compound	inhibition
CC(C)C[C@H](NC(=O)[C@H](CCc1ccccc1)NC(=O)CN1CCOCC1)C(=O)N[C@@H](Cc1ccccc1)C(=O)N[C@@H](CC(C)C)C(=O)[C@@]1(C)CO1	21.4%
COc1cc(NCc2ccc3nc(N)nc(N)c3c2C)cc(OC)c1OC	35.8%
COc1cc2c(c(OC)c1OC)-c1ccc(OC)c(=O)cc1[C@@H](NC(C)=O)CC2	-20.7%
S=c1nc[nH]c2nc[nH]c12	15.9%
CCc1nc(N)nc(N)c1-c1ccc(Cl)cc1	17%
CCN(CC)CCOc1ccc(/C(=C(\Cl)c2ccccc2)c2ccccc2)cc1	-7.53%
Cc1nc2ccc(CN(C)c3ccc(C(=O)N[C@@H](CCC(=O)O)C(=O)O)s3)cc2c(=O)[nH]1	7.13%
CC(=O)[C@]1(O)Cc2c(O)c3c(c(O)c2[C@@H](O[C@H]2C[C@H](N)[C@H](O)[C@H](C)O2)C1)C(=O)c1ccccc1C3=O	-143%
CCCN(CCC)C(=O)C(CCC(=O)OCCCN1CCN(CCOC(=O)Cc2c(C)n(C(=O)c3ccc(Cl)cc3)c3ccc(OC)cc23)CC1)NC(=O)c1ccccc1 (configuration not stated)	-17.9%
COC(=O)[C@H]1[C@H]2C[C@@H]3c4[nH]c5cc(OC)ccc5c4CCN3C[C@H]2C[C@@H](OC(=O)/C=C/c2ccc(O)c(OC)c2)[C@@H]1OC	16.4%
C=CC(=O)Nc1cc2c(Nc3ccc(F)c(Cl)c3)ncnc2cc1OCCCN1CCOCC1	98.7% (active)
Oc1c(I)cc(I)c2cccnc12	0.24%
